Assay outcomes from PubChem.
In the library only some 3% were active in any assay of this set; here they are far more common.
TrxR1 substrate – is turned over as a substrate by rat TrxR1. O89049. purified TrxR1 substrate turnover, NADPH consumption readout. Potency, µM (series often up to 114 µM). 390,000 compounds, 0.01% hits; note: nearly all actives have a fitted effect of over 50% in size
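Rat TrxR1, dispensed at 90 nM, was prereduced with 400 uM NADPH (final) for 5 min at ~22 deg C, then incubated with compound 15 min before 400 uM selenite. A first-read NADPH fluorescence drop versus no-compound background flagged substrates.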
A549 viability – A549 cytotoxicity, counter-screen for Nrf2 inhibitors; 390,000 compounds, 0.16% hits; A549 ARE-Fluc cells, CellTiter-Fluor viability, 18-24 h; Potency, µM (doses to about 46 µM), actives largely listed as inhibitors
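Cytotoxicity counterscreen: CellTiter-Fluor fluorescence was measured in A549 ARE_Fluc cells after 18-24 h of compound exposure in a concentration series. The subsequent BugLite luminescent read reports ARE-luciferase activity.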
GALK inh – inhibitors of human galactokinase; Potency, µM (highest dose often 57.5 µM), usual class: inhibitors; 270,000 compounds, 0.007% hits; P51570; Purified GALK, Kinase-Glo residual ATP luminescence; AID 1868
Target sequence (P51570 whole entry, looked up): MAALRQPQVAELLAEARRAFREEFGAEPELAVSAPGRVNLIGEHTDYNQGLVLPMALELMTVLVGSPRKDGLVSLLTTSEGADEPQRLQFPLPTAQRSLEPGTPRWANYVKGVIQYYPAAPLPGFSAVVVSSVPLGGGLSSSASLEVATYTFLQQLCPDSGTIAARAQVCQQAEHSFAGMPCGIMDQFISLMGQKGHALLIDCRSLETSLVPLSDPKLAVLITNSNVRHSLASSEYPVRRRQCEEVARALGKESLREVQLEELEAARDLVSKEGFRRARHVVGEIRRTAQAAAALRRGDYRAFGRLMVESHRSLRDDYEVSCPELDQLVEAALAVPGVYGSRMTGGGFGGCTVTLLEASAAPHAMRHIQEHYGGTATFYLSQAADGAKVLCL
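Kinase-Glo Plus luminescence measured ATP left after a 1 h room-temperature reaction. The reaction used 5 nM GALK, 100 uM galactose and 35 uM ATP at pH 8.0 (20 mM HEPES, 5 mM MgCl2, 60 mM NaCl, 1 mM DTT, 0.01% BSA).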
Nrf2 inh – Nrf2 pathway inhibition; A549 ARE-Fluc reporter, luciferase luminescence, 18-24 h; Potency, µM (top dose mostly 46 µM), hits mostly inhibitors; 360,000 compounds, 2.1% hits; note: nearly all actives have a fitted effect of over 60% in size
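Reporter: ARE-Fluc in A549. Exposure: 18-24 h, 37 °C, 5% CO2, 5% FBS OPTI-MEM. Readouts: fluorescent cytotoxicity (CellTiter-Fluor), then luminescent Nrf2 signal after BugLite.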
Nrf2 ARE act – activates Nrf2 signaling; AREc32 ARE-luciferase reporter (MCF7-derived line), luminescence, 24 h; Potency, µM (highest dose often 46.1 µM), most hits filed as activators; 410,000 compounds, 0.31% hits; note: nearly all actives have a fitted effect of over 65% in size
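ARE-driven firefly luciferase activity in AREc32 cells measured after a 24 hr compound exposure at 37 deg C, using Steady-Glo reagent and a 30 min room-temperature hold.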
rTrxR1 inhibitor – inhibitors of rat thioredoxin reductase 1 | O89049 | recombinant rTrxR1, NADPH fluorescence consumption, selenite substrate | 390,000 compounds, 1% hits | Potency, µM (highest dose often 114 µM), hits mostly inhibitors; note: nearly all actives have a fitted effect of over 65% in size
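Rat TrxR1 (90 nM in the dispensed reagent) was pre-reduced with 400 uM NADPH for 5 min at room temperature, then incubated with compound for 15 min. After 400 uM selenite was added, NADPH fluorescence (Ex 340/Em 450 nm) was followed for 8 min.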
Of the large screens only hits and unclear results are named; the others gave an inactive call. Calls come from the whole dose curve; as a rule, active = well fitted curve in the direction sought with a large enough effect; inconclusive = small, poorly fitted or top-dose-only effect, or another doubt; inactive = no such curve, though single readings can be large; an effect the other way counts as inactive or inconclusive.

N#Cc1nc(-c2ccco2)oc1N1CCOCC1	Nrf2 ARE act 13µM (no result: Nrf2 inh)
COc1ccc(-n2c(-c3ccccc3)nc(=S)c3c2CCCC3)cc1	none (no result: Nrf2 inh)
Clc1ccc2c(ccc[n+]2CCc2ccccc2)c1	none (no result: A549 viability, GALK inh, Nrf2 inh, Nrf2 ARE act)
COCCn1c(=NC(=O)c2cc(Cl)sc2Cl)sc2cc(S(N)(=O)=O)ccc21	Nrf2 ARE act inconclusive
CC1C/C(=C/c2ccccn2)C(=O)/C(=C/c2ccccn2)C1 (stereo not given)	A549 viability inconclusive, Nrf2 inh 16µM, rTrxR1 inhibitor inconclusive
CCc1cccc(C)c1NC(=O)Cn1ccn(Cc2ccc(Cl)cc2)c(=O)c1=O	none (no result: GALK inh)
S=c1[nH]nc(Cc2sc(-c3ccccc3)nc2-c2ccccc2)o1	GALK inh 28µM (no result: Nrf2 inh)
COc1cc(C=C2CCCC(=Cc3ccc(OCC4CO4)c(OC)c3)C2=O)ccc1OCC1CO1 (stereo not given)	none (no result: TrxR1 substrate, A549 viability, GALK inh, Nrf2 inh, rTrxR1 inhibitor)
O=C(NC1CCN(Cc2ccccc2)CC1)c1cccc(S(=O)(=O)Nc2ccc(Br)cc2)c1	Nrf2 inh inconclusive (no result: GALK inh)
COC(=O)c1cc(NC(=O)CN(c2cccc(OC)c2)S(=O)(=O)c2ccccc2)ccc1Cl	Nrf2 inh 23µM
CN(C)S(=O)(=O)c1ccc(S(=O)(=O)N2CCCC(C(=O)NC3CC3)C2)cc1 (stereo not given)	Nrf2 inh 21µM
CCCCOC(=O)c1ccc(NC(=O)C2(c3cccs3)CCOCC2)cc1	none (no result: GALK inh, Nrf2 inh)
Cc1ccc(Nc2nc(N)c([N+](=O)[O-])c(N3CCCC(C)C3)n2)cc1C (stereo not given)	Nrf2 inh inconclusive
c1coc(-c2cc3nc(NC4CCCCC4)ccn3n2)c1	none (no result: TrxR1 substrate, A549 viability, GALK inh, Nrf2 inh, rTrxR1 inhibitor)
O=C(COc1ccc2ccccc2c1)Nc1ccc(Cc2ccncc2)cc1	Nrf2 inh 15µM
Cc1ccc(C(=O)C(C)OC(=O)CCS(=O)(=O)c2ccc(C)cc2)cc1 (stereo not given)	none (no result: GALK inh)
Cn1ncc2c(N3CCC(Cc4ccccc4)CC3)ncnc21	Nrf2 inh inconclusive
CCOc1ccc(C(=O)NN2C(=O)C3C4C=CC(O4)C3C2=O)cc1 (stereo not given)	Nrf2 inh inconclusive, rTrxR1 inhibitor 20µM
CNC(=O)COC(=O)c1cc(-c2ccco2)nc2ccccc12	Nrf2 ARE act inconclusive, rTrxR1 inhibitor 10µM
CCc1ccccc1NC(=O)CSc1nc2n[nH]c(C)c2c(=N)n1-c1cccc(OC)c1	A549 viability inconclusive, Nrf2 inh 18µM
Cc1noc(C)c1CSCC(=O)N1CCN(c2ccc([N+](=O)[O-])cc2)CC1	A549 viability inconclusive, Nrf2 inh 21µM
Cc1ccc(Nc2nc(NCc3ccco3)nc3nccnc23)cc1C	none (no result: GALK inh, Nrf2 ARE act)
COc1ccc(NC(=O)c2cc(CC(C)C)nc3ccccc23)cc1	Nrf2 inh inconclusive
O=C(CN1CCN(c2ccccn2)CC1)Nc1ccc(Oc2ccccc2)cc1	none (no result: Nrf2 inh)
COc1ccc(/C=N/OCC(=O)NC(c2ccccc2)c2ccccc2)cc1OC	Nrf2 inh 5.8µM
C[C@@H]1[C@@H](Sc2ccccc2)CC(=O)O[C@@H]1c1ccc(-c2ccccc2)cc1	Nrf2 inh 18.4µM, Nrf2 ARE act inconclusive (no result: GALK inh)
CC(=O)Oc1cccc(/C=C2\Sc3ccccc3C2=O)c1	Nrf2 ARE act 14µM
CC(=O)c1ccc(S(=O)(=O)N2CCn3cccc3C2c2ccc(C)cc2)cc1 (stereo not given)	none (no result: GALK inh, Nrf2 inh)
CN1CCN(c2oc(COc3ccc(-c4ccccc4)cc3)nc2C#N)CC1	A549 viability inconclusive, Nrf2 inh 16µM
CCc1ccc(NC(=O)c2sc(-n3nc(C)c(CCC(C)C)c3C)nc2C)cc1	none (no result: GALK inh)
CC1CCCN(c2nc(NCc3ccco3)nc(N)c2[N+](=O)[O-])C1 (stereo not given)	Nrf2 inh 18.4µM
COc1cc([N+](=O)[O-])ccc1NC(=O)NCc1ccco1	none
CC(=O)c1ccc(N2CCN(C(=O)Nc3ccc(F)cc3)CC2)cc1	none (no result: TrxR1 substrate, A549 viability, Nrf2 inh, Nrf2 ARE act, rTrxR1 inhibitor)
O=C(NCc1ccc(Cl)cc1)C(=O)NCC(c1cccnc1)N1CCN(c2ccc(F)cc2)CC1 (stereo not given)	Nrf2 inh 21µM
